The term Inhibition denotes the relative decrease from the control value, in per cent. A lower Inhibition goes with a weak effect.

40 compounds from ChEMBL document CHEMBL1157539, “Thousands of chemical starting points for antimalarial lead identification” (Nature, 2010) can be followed below.

The test system of the assay is HepG2. Description: GSK_TCMDC: Percent inhibition of human HepG2 cell line. Test compounds present at 10uM. Format: functional.
Compound `COc1ccc2[nH]c(C)cc(=NN=Cc3cccc(F)c3)c2c1` came in with an Inhibition of 2%. As for `O=C(c1ccc(-c2cccc(-c3nc4cc(F)ccc4[nH]3)c2)cc1)N1CCCCC1CN1CCC(O)C1` (stereo not given), the Inhibition came out at 11%. `CCCCNC(=O)[C@@H]1CCCN1C(=O)c1ccc(O)c(-c2ccc(Cl)c(Cl)c2)c1`: the Inhibition stood at 0%. Next, `Cc1ccc(C)c2sc(N3CCN(C(=O)c4ccc([N+](=O)[O-])o4)CC3)nc12`: 0%; `Cc1ccc(C)c2sc(N(CCCn3ccnc3)C(=O)C=Cc3cccs3)nc12.Cl`: 20%; `CC(c1cccc(S(=O)(=O)NCc2cccc(C(F)(F)F)c2)c1)N1CCC(N2CCCCC2)CC1` (stereo not given): 37%. With `Cc1ccccc1C(O)CNc1ccnc(Nc2cccc(C#N)c2)n1` (stereo not given) the figure was 22%.

On to `CCC1(C)CC(CCNCc2ccccc2O)(c2ccccc2OC)CCO1.Cl` (stereo not given), for which the Inhibition is 10%. Compound `Cc1c(F)cc(C(=O)NC2CC2)cc1-c1ccc2c(cnn2S(=O)(=O)c2ccc(F)c(F)c2)c1` had an Inhibition of 49%.

`Fc1cccc(CNc2ncc(-c3ccsc3)c(-c3nccs3)n2)c1` displayed an Inhibition of 15%. On to `CO/C(=C\C=C/c1cc2cc(Cl)c(Cl)cc2[nH]1)C(=O)NC1CC(C)(C)N(C)C(C)(C)C1`, for which the Inhibition amounted to 65%. With `NC(=O)C1CCN(Cc2ccc(-c3cccc(-c4nc5cc(F)ccc5[nH]4)c3)cc2)CC1.O=C(O)C(F)(F)F` the figure was 10%; with `CNc1ccc(CNCc2cccc(-c3ccc(-c4nc5ccccc5[nH]4)s3)c2)cc1.O=C(O)C(F)(F)F`, 15%. Next, `CC12CCC(C(=O)N(CC(O)Cn3c4ccc(Cl)cc4c4cc(Cl)ccc43)C1=O)C2(C)C` (stereo not given): 0%. Turning to `Br.CCOc1ccc(CCCON2C(=N)N=C(N)NC2(C)C)cc1`, the Inhibition is 65%.

`N#Cc1cccc(NC(=O)C2=C(CCc3ccc4c(c3)OCO4)NC(=O)NC2c2cccc(C#N)c2)c1` (stereo not given) displayed an Inhibition of 3%.

As for `CC1CCN(C(=O)C(Cc2c[nH]c3ccccc23)NS(=O)(=O)c2ccc(Cl)cc2)CC1` (stereo not given), the Inhibition is listed as 0%. With `CCc1ccc(NC(=O)c2cccc(CN3CCCN(Cc4ccc(OC)cc4)CC3)c2)cc1.O=C(O)C(F)(F)F` the figure was 35%. Next, `O=C(O)C(F)(F)F.O=[N+]([O-])c1cccc(CNCC2CCN(Cc3ccc(O)cc3)CC2)c1`: 8%. With `O=C(c1cccc(-c2ccc(-c3nc4cc(F)ccc4[nH]3)s2)c1)N1CCCCC1CN1CCC(O)C1` (stereo not given) the figure was 23%; with `CCCCCCCCS(=O)(=O)NCCCC1CCN(CCCCCNC(=O)C=Cc2ccc(Cl)c(Cl)c2)CC1`, 100%; with `COc1ccc2ncc(F)c(NC(=O)C3CCC(NCc4cc5c(F)cccc5[nH]4)CC3)c2n1.Cl` (stereo not given), 39%. `OC1(c2ccc(Br)cc2)CCN(C2CCN(Cc3ccccc3)CC2)CC1` gave an Inhibition of 8%. `COc1ccc(Nc2nccc(-c3ccc4c(-c5ccsc5)cnc(N)c4c3)n2)cc1` displayed an Inhibition of 38%. With `COc1ccc(NC(=O)/C=C/c2ccccc2Cl)cc1OCCN1CCC(c2nc3ccccc3[nH]2)CC1.Cl` the figure was 35%; with `Fc1ccc2cc(C=Cc3ccncc3)[nH]c2c1`, 0%; with `CC(C)(C)c1nn(-c2ccccc2)c2[nH]c(=O)c(CNCCc3ccccc3)cc12`, 0%. Take `CC(Cc1ccc(CN2CCN(Cc3ccccc3)CC2)cc1)NCC(O)c1cccc(C(F)(F)F)c1.Cl` (stereo not given): the Inhibition worked out at 51%. Next, `O=C(Cc1ccc(NC(=O)c2ccc(O)c(-c3ccc(Cl)c(Cl)c3)c2)cc1)NCc1cccc(C(F)(F)F)c1`: 0%. Next, `Br.Cc1ccc2ccccc2c1CCCON1C(=N)N=C(N)NC1(C)C`: 65%; `N=C1NC(=O)C(=Cc2cn(-c3ccccc3)nc2-c2cccc(S(=O)(=O)N3CCCC3)c2)S1`: 0%.

Compound `CC(C)Cn1cc(C2CCN(CCN3CCC(CNC(=O)c4ccc(-c5ccc(C#N)cc5)cc4)CC3)CC2)c2ccccc21` gave an Inhibition of 28%. On to `CCCCCN1CCC(NC(=O)c2ccc(C(=O)Nc3ccc(C(C)C)cc3)cc2)C1.O=C(O)C(F)(F)F` (stereo not given), for which the Inhibition is given as 38%. Next, `CCOc1cc(Cc2cnc(N)nc2N)cc(OCC)c1-n1cccc1` [EPIROPRIM]: 0%.

`COc1ccc2c(NN=Cc3ccccc3F)ccnc2c1`: the Inhibition stood at 15%. Next, `Cc1sc(C)c(C(F)(F)F)c1CNCCCNc1cc(=O)c2ccccc2[nH]1.Cl`: 0%. With `Cc1cccc(Oc2cccc3[nH]nc(N)c23)c1` the figure was 6%; with `O=S(=O)(c1ccccc1)C1CC1`, 0%; with `Cc1cnc2ccc(NS(=O)(=O)c3sc4ccc(Cl)cc4c3C)cc2c1N1CCNCC1.Cl`, 0%.

Compound `COc1ccc(C2CCN(CCN3CCC(NC(=O)c4ccc(-c5cccc(C(F)(F)F)c5C(F)(F)F)cc4)CC3)CC2)c(OC)c1` had an Inhibition of 35%.
